Hit rate of the full screen: of about 5,500 compounds, about 2,000 (36%) were called active. About 18% were inconclusive and are not listed. No stated cut-off is given here; in the data, active means normalized growth mostly below about 0.91 (no sharp cut-off); inconclusive means no clear call, values can overlap the other calls; inactive means mostly above about 0.92. Some of the results follow.
Assay: chemical genetic growth profiling, strain panel (AID 1159580);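 further: tested at 20 µM; growth read once vehicle control cultures reached saturation at 30 °C; 1 = growth at the plate median or of vehicle wells; lower values mean less growth of the strain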
Conditions: S. cerevisiae deletion strains, growth OD

Measured: normalized growth

Cn1cc(C2=C(c3ccc(Cl)cc3Cl)C(=O)NC2=O)c2ccccc21
inactive: locus YAL040C, strain CLN3, hits give low values 1.02 | locus YCL061C, strain MRC1 (second series), hits give low values 1.01 | locus YDR363W, strain ESC2, hits give low values 1.01 | locus YER002W, strain NOP16, hits give low values 0.994 | locus YMR263W, strain SAP30, hits give low values 1.01 | locus YNL175C, strain NOP13, hits give low values 1 | locus YNL197C, strain WHI3, hits give low values 1 | locus YNL224C, strain SQS1, hits give low values 1.02 | locus YNL322C, strain KRE1, hits give low values 1 | locus YOR083W, strain WHI5 (second series), hits give low values 1.01 | locus YPL241C, strain CIN2, hits give low values 1.01
